Assay outcomes deposited in PubChem BioAssay by National Center for Advancing Translational Sciences (NCATS).
Hits are enriched below; roughly 21% of the tested compounds scored in any of these assays.
ELG1 DNA repair = blocks ELG1-dependent DNA repair in HEK293T cells; Potency, µM (highest dose often 46.1 µM), for inactives: at the top dose activity change, negative = inhibition, usual class: inhibitors; AID 504467; 330,000 tested, 2.3% active; HEK293T ELG1-luciferase reporter, luminescence, 16 h; DNA damage induced by 5-fluorouridine; note: potency is the fitted concentration of half-maximal effect; nearly all actives have a fitted effect of over 55% in size
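In this reporter screen, reduction of luminescence relative to DMSO vehicle indicated activity. Compounds and 5-fluorouridine were added together to 2,000 cells per well, incubated for 16 hr at 37 °C, then developed with ONE-Glo.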
IL-1B inflam inh = inhibitors of inflammasome signaling (IL-1 beta secretion); THP-1 LPS/ATP IL-1B secretion, AlphaLISA, 16 h; stronger effect = lower value; activity change, % at 57.5 µM; 360,000 tested, 4.7% active; in the data active = activity change below about -50%; inconclusive = mostly about -30% to -49%
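Secreted IL-1B measured by AlphaLISA bead assay after 16 h compound exposure of THP-1 cells; compounds (final up to 57.5 uM) added 1 h before LPS (250 ng/mL) and ATP (1.25 mM) stimulation; lower signal means less secretion.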
TDP1 cell CPT = DT40-hTDP1 cell growth loss with CPT; chicken DT40 Tdp1-/-;hTDP1 cells + 20 nM CPT, ATP luminescence, 48 h; Potency, µM (highest dose often 46.2 µM), for the others: at the top dose activity change, negative = growth inhibition, hits mostly inhibitors; 420,000 tested, 12% active; note: potency is the fitted concentration of half-maximal effect; nearly all actives have a fitted effect of over 55% in size
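Cell growth measured by CellTiter-Glo luminescence after a minimum 48 h, 37 C compound exposure with 20 nM CPT in Tdp1-knockout DT40 cells stably expressing hTDP1, seeded 400/well; qHTS titration format.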
RORgamma inh = ROR gamma (mouse) transcription inhibition; P51450; Drosophila S2 Gal4-RORgamma UAS-luciferase reporter, 20 h; Potency, µM (series often up to 53.6 µM), for the others: at the top dose activity change, negative = inhibition, most hits filed as inhibitors; 310,000 tested, 5.4% active; note: potency is the fitted concentration of half-maximal effect; nearly all actives have a fitted effect of over 60% in size
Target sequence (P51450 whole entry, looked up, the tested form may be a part): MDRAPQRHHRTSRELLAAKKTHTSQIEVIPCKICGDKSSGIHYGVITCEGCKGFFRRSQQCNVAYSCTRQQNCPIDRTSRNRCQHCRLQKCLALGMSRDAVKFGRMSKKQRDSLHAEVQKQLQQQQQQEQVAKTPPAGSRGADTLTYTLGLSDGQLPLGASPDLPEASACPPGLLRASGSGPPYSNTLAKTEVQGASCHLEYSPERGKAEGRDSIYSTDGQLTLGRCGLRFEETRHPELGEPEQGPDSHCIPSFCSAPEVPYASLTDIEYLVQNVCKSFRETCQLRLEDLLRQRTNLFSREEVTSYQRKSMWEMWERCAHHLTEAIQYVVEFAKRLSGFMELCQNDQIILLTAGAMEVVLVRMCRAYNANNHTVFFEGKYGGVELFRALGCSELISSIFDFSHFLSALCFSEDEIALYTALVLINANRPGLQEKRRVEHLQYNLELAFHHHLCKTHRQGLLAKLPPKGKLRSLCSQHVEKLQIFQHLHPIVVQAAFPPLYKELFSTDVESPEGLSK
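Luminescence from a UAS-regulated Photinus luciferase reporter in stably transfected Drosophila Schneider cells is measured; decreased signal marks ROR gamma inhibition. Fusion expression is induced by 700 uM copper sulfate for 20 hr.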
VP16 counter = inhibits Gal4-VP16 luciferase reporter, ROR gamma counter-screen; Drosophila S2 Gal4-VP16 UAS-luciferase, luminescence, 20 h; Potency, µM (highest dose often 53.6 µM), for the others: top-dose activity, negative = inhibition, hits mostly inhibitors; 310,000 tested, 3.5% active; AID 2546;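 note: Gal4-VP16 expression switched on by copper sulfate through the metallothionein promoter; potency is the fitted concentration of half-maximal effect; nearly all actives have a fitted effect of over 50% in size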
TDP1 cell noCPT = qHTS for Inhibitors of human tyrosyl-DNA phosphodiesterase 1 (TDP1): qHTS in cells in absence of CPT; Potency, µM (series often up to 46.2 µM), for inactives: at the top dose activity change, negative = growth inhibition, most hits filed as inhibitors; DT40 Tdp1-/- hTDP1 cells, no CPT, ATP luminescence, 48 h; 420,000 tested, 15% active; note: potency is the fitted concentration of half-maximal effect; nearly all actives have a fitted effect of over 55% in size
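Growth kinetics read by CellTiter-Glo luminescence after ≥48 hr at 37 °C. Cells: DT40 Tdp1-/- stably carrying human TDP1, 400 per well, compound exposure in the absence of CPT (DMSO vehicle).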
* = called active by the depositor; ? = inconclusive; · = no result given; [ ] = another dose, or the depositor's remark. Unless noted, calls come from the whole dose curve; as a rule, active = well fitted curve in the direction sought with a large enough effect; inconclusive = small, poorly fitted or top-dose-only effect, or another doubt; inactive = no such curve, though single readings can be large; an effect the other way counts as inactive or inconclusive. % is set by controls: 0 for no effect and ±100 for the full control effect.

SMILES	ELG1 DNA repair	IL-1B inflam inh	TDP1 cell CPT	RORgamma inh	VP16 counter	TDP1 cell noCPT
O=C(CN1CCOCC1)Nc1ccccc1F	-12.8%	11.7	-3.0%	-4.1%[1.91 µM]	3.1%	10.2%
COc1ccc(NC(=O)[C@@H]2CC=C[C@@H]3CCN(C4CCCCC4)C(=O)[C@@H]32)cc1	·	1.9	?	·	·	?
COCCNC(=O)c1ccc(CSc2nc3ccncc3n2Cc2ccccc2)cc1	·	·	-2.7%	·	·	-24.4%
CCc1ccc(NC(=O)Nc2cnccn2)cc1	?	0.4	?	?	?	0.2%
CC(C)(C)[Si](C)(C)c1c2c(nc3ccc(OCc4ccccc4)cc13)-c1cccc(=O)n1C2	·	·	·	0.1%	-5.0%	·
CC[C@H](C)[C@@H](CN[C@H](CCCCNC)CNC)NCC1CCCC1	15.5%	-2.8	11.6%	-6.6%	-3.5%	-9.6%
COc1ccc(OC)c(-c2nn(-c3ccccc3)cc2C(=O)NCC(c2ccco2)N2CCCC2)c1 (centres undefined)	?	-19.7	?	·	·	20.6µM*
COc1ccc(CNC(=O)Cc2c(C)c3cc4c(C)coc4cc3oc2=O)cc1OC	·	·	-2.5%	·	·	-9.0%
Cc1ccc(CN2CCCn3nc(C(=O)NCCC(C)C)cc3C2=O)cc1	·	·	-18.8%	·	·	-23.4%
COc1ccc(C(=O)C2CCCN(Cc3cccn3-c3nccs3)C2)cc1F (centres undefined)	-11.8%	-83.8*	23.1µM*	-7.8%	1.5%	20.6µM*
CCOC(=O)Cn1c(CN2CCc3ccccc3C2)nc2c1c(=O)n(C)c(=O)n2C	?	39.9	4.11µM*	-30.7%	3.98µM*	4.61µM*
COc1cc(CCC(=O)N2CCN(S(=O)(=O)c3ccc(C)c(C)c3)CC2)cc(OC)c1OC	?	-6.7	?	23.4%	-1.1%[0.365 µM]	-23.0%
O=C(CCNC(=O)c1ccccc1Cl)Nc1nc2ccccc2[nH]1	16.5%	5.9	-1.5%	·	·	-12.8%
CCCCCCNCc1ccc(Br)cc1	-7.9%	-56.1*	?	-15.9%	0.8%	?
Cc1nc2c(C(=O)NCCc3ccccc3)cnn2c(C)c1Cc1c(F)cccc1Cl	·	·	14.6µM*	·	·	16.4µM*
CCCS(=O)(=O)NCCc1csc2nc(-c3ccc(C)cc3)nn12	·	·	?	·	·	23.1µM*
COC(=O)N1CCC2(CC1)CN(c1ccccn1)C2	·	·	7.3%	-6.8%	-1.5%	-6.8%
CCOC(=O)C1(C)CCCN(C(=O)c2cccc(C#N)c2)C1 (centres undefined)	·	5.3	-7.4%	·	·	2.1%
CCn1c(NC(C)=O)c(-c2ccccc2Cl)c(=O)c2ccccc21	13.7%	-0.9	-2.7%	6.0%	-4.0%	11.3%
CCOc1cc(S(=O)(=O)N(CC)CC)ccc1Cl	10.7%	2.0	-4.7%	7.1%	-8.2%	-18.1%
O=C(NC(=S)NCCC1=CCCCC1)c1ccco1	?	-11.0	?	4.47µM*	?	?
CN1/C(=C/C(=O)CSc2ccccc2C(=O)O)C(C)(C)c2ccccc21	-4.2%	8.0	?	1.7%	-7.4%	9.2µM*
CC(C)=CCC1(CC=C(C)C)C(=O)C(C(=O)c2ccccc2)=C2OC(C)(C)CCC2(CC=C(C)C)C1=O (centres undefined)	·	·	·	-3.4%[10 µM]	1.2%[10 µM]	·
O=C(COc1ccc(Br)cc1)NNC(=O)c1ccc(-n2cncn2)c([N+](=O)[O-])c1	8.6%	5.0	?	·	·	16.4µM*
Cc1cc(C(=O)COc2ccc(C#N)cc2)c(C)n1-c1ccc2c(c1)OCO2	?	-8.9	9.2µM*	-12.2%	?	9.2µM*
SMILES	ELG1 DNA repair	IL-1B inflam inh	TDP1 cell CPT	RORgamma inh	VP16 counter	TDP1 cell noCPT
Cc1ccc(C(=O)NC(=S)c2c(C)cc3ccccn23)cc1	·	-12.2	?	·	·	?
COc1ccc(NS(=O)(=O)c2ccc(N3CCOCC3)c(NC(=O)c3ccc(F)cc3)c2)cc1	?	-12.5	8.2µM*	16.5%[10 µM]	-7.7%	13µM*
COCCNc1nc(NCc2ccccc2)nc2ccsc12	·	-25.8	20.6µM*	·	·	9.2µM*
CCCCCc1ccc(OCCOCCn2c[n+](C)c3ccccc32)c(CCCCC)c1	7.3µM*	-94.1*	2.31µM*	?	15.8µM*	2.06µM*
CCNS(=O)(=O)c1ccc(OCCNS(C)(=O)=O)cc1	?	-12.8	-18.7%	0.3%	-7.7%	?
COc1ccc(/C=C/C(=O)N(C)C2CCCCC2)cc1Br	?	-67.9*	?	18.6%	-4.7%	?
C=CCOc1cccn2c(N(C)C(=O)c3ccccc3F)c(CC)nc12	·	14.6	-50.3%	·	·	-26.7%
COc1ccc(CCNC(=O)c2cc(C(=O)c3cc(Cl)ccc3O)cn(CCc3ccc(OC)cc3)c2=O)cc1	?	-25.5	10.3µM*	?	-6.6%	10.3µM*
COc1ccc(CCC(=O)Nc2cccc(S(=O)(=O)N3CCOCC3)c2)cc1OC	-6.1%	-10.6	14.6µM*	·	·	?
COc1ccc(SN=C2C(C)=CC(=O)C=C2C)cc1	?	?	?	6.6%	2.3%	9.2µM*
Cc1cccc(NC(=S)NCc2ccccn2)c1	8.5%	-4.1	-2.7%	5.01µM*	?	-3.8%
COc1c(F)cccc1C1=CC(=O)C[C@H](c2ccc(F)cc2)C1	·	-29.7	-28.1%	·	·	-6.4%
CC1CCCN(c2ccc([N+](=O)[O-])s2)C1 (centres undefined)	-5.5%	-8.3	-18.6%	15.9%	-3.4%	6.8%
Cc1ccccc1NC1=C(Cl)C(=O)N(C2CCCCC2)C1=O	-4.3%	-93.3*	?	4.6%	?	?
Cc1cccc(/C=C/c2onc(C)c2S(=O)(=O)N2CCC(C(=O)NC(C)(C)C)CC2)c1	?	3.2	?	10.8%	2.5%	?
O=C(NC(=S)NCCc1ccccc1)c1ccco1	?	6.7	?	6.31µM*	?	?
COc1cccc(OC)c1C(=O)Nc1ccccc1N1CCCCC1	-3.3%	-50.5*	?	?	6.2%	?
O=C(NC1CCCCC1)C(c1ccnc2ccccc12)N1CCc2ccccc2C1 (centres undefined)	·	53.2	?	·	·	?
Cc1ccccc1NS(=O)(=O)c1nnc(NC(=O)CC(C)C)s1	13.5%	18.2	4.6%	0.8%	-4.5%	-0.3%
CN(Cc1cccc(Cl)c1Cl)C(=O)c1cccc(S(=O)(=O)N2CCN(Cc3ccccc3)CC2)c1	?	-10.5	?	·	·	16.4µM*
COc1ccccc1Nc1nc(N)nc(CSc2nnc(C)s2)n1	·	0.0	-23.6%	13.7%	19.0%	-14.0%
